# Source: PubChem BioAssay (NCATS)
# Records with an inconclusive call do not appear. A call without a number means that no potency is given here. Activity calls are given as the source filed them. Calls come from the whole dose curve; as a rule, active = well fitted cell-killing curve with a large enough effect; inconclusive = small, poorly fitted or top-dose-only effect; inactive = flat fitted curve, though single readings scatter.
# Experiment: Identifying Small Molecule Inhibitors of Pancreatic Cancer Stem Cells (SN12C, Adherent) (AID 1259358);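 note: cell survival measured after 48 h of compound exposure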
# Details: viability/growth inhibition; series mostly up to 46.1 µM
# Text: Progenitor-like cancer cells, often referred to as cancer stem cells (CSC), are believed to be the drivers of therapeutic resistance and rapid recurrence. CSCs are postulated to reside in specific niches characterized by low oxygen tension, limited nutrient supply, and high redox load. Selectively targeting CSC, alone or in combination with cytotoxic agents, as a means to produce durable remissions is an appealing concept. Modeling these cells in in vitro setting is an important step in finding new therapies and/or targets. Multiple reports highlight that forcing cells in culture into 3-dimensionaly architectures (spheroids) re-establishes key progenitor-like transcriptional signatures. Pancreatic cancer is among the diseases with the most dismal outlook which is driven, largely, by recurance following front-line therapies. […] In hopes of deriving new insight into the targeting of these pancreatic CSCs we examined three established pancreatic cancer cell lines in cytotoxicity assays versus a collection of approved and investigational drugs. Importantly, we screened these lines as traditional monolayer (2D) and spheroid (3D) formats to gain an appreciation of agents with differential activity.
# Multicellular tumor spheroids from Panc1, MiaPaCa-2, and the primary low-passage tissue culture line SB.06 were seeded in stem cell media (SCM) in nonadherent 6-well plates coated with hydrogel (Corning Life Sciences, Chelmsford, Mass) and pancreatic spheres generated for 14 days before screening. Cells were seeded into 1536-well solid-bottom white tissue culture treated Greiner Bio One Plates (789173-F) using a MultiDrop Combi (Thermofisher Scientific) dispenser and a small sterile cassette. One column was media alone to be used as a :"no cells" control. The plates were then covered with sterilized stainless steel gasketed lids from Kalypsys. After allowing cells to attach for 4 hours, 23 nL of test compound or control (negative control DMSO and positive control 9.2 uM Bortezomib-final) were added from a 1536-well polypropylene compound source plate to each well using a 1536 head pin tool from Kalypsys. Cells were then incubated for 48 hours at 37C, 95% relative humidity and 5% CO2. After 48 hours, plates were removed from the incubator and 3 uL of CellTiter-Glo (Promega) was added using an Aurora Flying Reagent Dispenser Bioraptor. Plates were incubated at room temperature for 10 minutes prior to reading the luminescence on the Viewlux (PerkinElmer). The relative luciferase units are used to calculate the percent activity using the activity of DMSO in the cells and no cells columns for normalization of no inhibition and full inhibition respectively.
# Potency is the fitted concentration of half-maximal effect.
row,Structure (SMILES),Potency
1,CS(=O)(=O)c1ccc(C(=O)Nc2ccc(Cl)c(-c3ccccn3)c2)c(Cl)c1,inactive
2,CC(c1cc2ccccc2s1)N(O)C(N)=O (stereo not given),inactive
3,Nc1nccc(-c2ccc3noc(-c4ccc(Cl)cc4)c3c2)n1,inactive
4,C#Cc1cccc(Nc2ncnc3cc(OCCOC)c(OCCOC)cc23)c1,8.33 µM (active)
5,COc1cc2nccc(Oc3ccc(NC(=O)NC4CC4)c(Cl)c3)c2cc1C(N)=O,18.7 µM (active)
6,Cc1cccc(-c2[nH]c(C(C)(C)C)nc2-c2ccc3nccnc3c2)n1,inactive
7,CN(C)C(=O)c1ccc(S(=O)(=O)c2ccc(NC(=O)[C@@](C)(O)C(F)(F)F)c(Cl)c2)cc1,inactive
8,Nc1nc2[nH]cc(CCc3ccc(C(=O)N[C@@H](CCC(=O)O)C(=O)O)cc3)c2c(=O)[nH]1,0.662 µM (active)
9,O=c1ncn2nc(Sc3ccc(F)cc3F)ccc2c1-c1c(Cl)cccc1Cl,inactive
10,CC(C)(C)OC(=O)CN(Cc1ccc(Cl)cc1)Cc1ccc([N+](=O)[O-])s1,4.69 µM (active)
11,COc1cc2c(cc1OC)CN(CCc1ccc(NC(=O)c3cccc4c(=O)c5cccc(OC)c5[nH]c34)cc1)CC2,inactive
12,COc1ccc(-c2oc3cc(OC)ccc3c2C(=O)c2ccc(C#N)cc2)cc1,inactive
13,NC(=O)C1CCCc2c1[nH]c1ccc(Cl)cc21 (stereo not given),inactive
14,Cc1ccc2c(c1)C(=O)[C@@]1(O)CCN(c3ccccc3)C1=N2,inactive
15,Cc1c(CN2CCN(C(=O)C(C)C)CC2)sc2c(N3CCOCC3)nc(-c3cnc(N)nc3)nc12,0.0935 µM (active)
16,CC(C)c1onc(-c2c(Cl)cccc2Cl)c1COc1ccc(/C=C/c2cccc(C(=O)O)c2)c(Cl)c1,inactive
17,Cc1c(C)c2c(c(C)c1O)CCC(C)(COc1ccc(CC3SC(=O)NC3=O)cc1)O2 (stereo not given),inactive
18,COc1ccccc1-c1cccc(-c2c(O)c3cc(C#N)c(Cl)cc3[nH]c2=O)c1,inactive
19,COc1nc(-c2ccc3c(c2)OCO3)n(-c2ccc(NC(=O)CSc3ccccc3)cc2)n1,inactive
20,Cc1cnc(Nc2ccc(OCCN3CCCC3)cc2)nc1Nc1cccc(S(=O)(=O)NC(C)(C)C)c1,inactive

row,Structure (SMILES),Potency
1,O=C(C1CC1)N1CC[C@@H](Cn2c(-c3ccc(-c4ccc5occc5c4)cc3)nc3cnccc32)C1,inactive
2,COc1cc(F)c(F)c(Nc2ccc(I)cc2F)c1NS(=O)(=O)C1(C[C@H](O)CO)CC1,20.9 µM (active)
3,Fc1ccc(Cl)cc1-c1nc(Nc2ccncc2)c2nccnc2n1,inactive
4,O=C(Nc1cccnc1)N1CCC(Cc2cccc(Oc3ccc(C(F)(F)F)cn3)c2)CC1,inactive
5,Clc1ccc(Nc2nnc(Cc3ccncc3)c3ccccc23)cc1,inactive
6,Nc1nc2ccc(OC(F)(F)F)cc2s1,inactive
7,Cc1[nH]c(=O)c(C#N)cc1-c1ccc2nccn2c1,inactive
8,CC(C)C[C@H](NC(=O)[C@@H](O)[C@H](N)Cc1ccccc1)C(=O)O,inactive
9,COCCNCCCn1c(C(=O)CF)c(-c2ccc(C)cc2)c2c(N)ncnc21,inactive
10,O=C(O)c1ccc(-c2c[nH]c3ccc(-c4ccccc4)cc23)cc1C1CCCC1,inactive
11,COc1ccccc1[C@H](c1cccc2ccccc12)[C@@](C)(C#N)C(=O)N1CCC(c2cccc(C(F)(F)F)c2)CC1,inactive
12,CCOc1ccn(-c2ccc(F)cc2)c(=O)c1C(=O)Nc1ccc(Oc2ccnc(N)c2Cl)c(F)c1,18.7 µM (active)
13,CCOc1cc(C=C2C(=O)N(c3ccccc3)N=C2C)cc(Cl)c1OCC(=O)OC,inactive
14,Oc1cccc(-c2nc(N3CCOCC3)c3oc4ncccc4c3n2)c1,0.0743 µM (active)
15,CCn1c(-c2nonc2N)nc2cnc(Oc3cccc(NC(=O)c4ccc(OCCN5CCOCC5)cc4)c3)cc21,inactive
16,CC1(C)CNc2cc(NC(=O)c3cccnc3NCc3ccncc3)ccc21,inactive
17,c1ccc(-c2nn3c(c2-c2ccnc4cc(OCCN5CCOCC5)ccc24)CCC3)nc1,inactive
18,CCOC(=O)C1=C[C@@]2(CC)CCCN3CCc4c(n1c1ccccc41)[C@H]32,inactive
19,CN(C(=O)c1ccc(F)cc1C(F)(F)F)C1CCN(c2nnc(-c3ccnn3C)c3ccccc23)CC1,inactive
20,CCCc1nc2c(C)cc(-c3nc4ccccc4n3C)cc2n1Cc1ccc(-c2ccccc2C(=O)O)cc1,inactive
